# Laboratory results: PubChem BioAssay (NCATS)
# Results filed as inconclusive are left out. Activity calls are given as the source filed them. The call rests on the fitted dose curve; in most records, active means well fitted cell-killing curve with a large enough effect; inconclusive means small, poorly fitted or top-dose-only effect, or effect the other way; inactive means flat fitted curve, though single readings scatter. Where a SMILES comes first, the peptide text is derived from it. The star is where a group is joined. AFC = O=c1cc(C(F)(F)F)c2ccc(N*)cc2o1
# Test system: PA-1
# Test: Primary qHTS to identify gynecologic anti-cancer compounds using libraries of approved drugs and bioactive compounds (AID 1345084); further: nearly all actives have a fitted effect of over 55% in size
# Settings: Gynecologic cancer cell panel viability, ATPlite luminescence, 48 h; series mostly up to 57.5 µM; activity change, negative = cytotoxicity: at the top concentration
# How it was run: (§1)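 Five-concentration response, 48 h; readout is ATP-driven luciferase luminescence.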
# On the % scale 0 is the no-effect control and ±100 the full control effect.
row,Structure (SMILES),"activity change, negative = cytotoxicity"
1,C=C1C[C@]23C[C@H]1CC[C@H]2[C@@]1(C)CCC[C@@]2(C)C(=O)O[C@@H]([C@@H]3O)[C@@H]12,-3.01% [at 38.5 µM] (inactive)
2,CC(O)CCC1C(CO[C@@H]2O[C@H](CO)[C@@H](O)[C@H](O)[C@H]2O)CC(O)CC1(C)C (some centres not stated),-2.4% [at 38.5 µM] (inactive)
3,CC1=C2C[C@H]3O[C@@]3(C)CCC3O[C@@]3(C)C[C@@]2(O)OC1=O (some centres not stated),-0.622% (inactive)
4,O=C(O)Cc1cn(C2OCC(O)C(O)C2O[C@@H]2O[C@H](CO)[C@@H](O)[C@H](O)[C@H]2O)c2ccccc12 (some centres not stated),0.496% [at 25.3 µM] (inactive)
5,CC(C)C(C#N)O[C@@H]1O[C@H](CO[C@@H]2O[C@@H](C)[C@H](O)[C@@H](O)[C@H]2O)[C@@H](O)[C@H](O)[C@H]1O (some centres not stated),7.05% [at 25.3 µM] (inactive)
6,COC1CC(OC2CCC3(C)C(=CCC4C3C(OC(C)=O)C(OC(=O)/C=C/c3ccccc3)C3(C)C(C(C)O)CCC43O)C2)OC(C)C1OC1CC(OC)C(OC2OC(C)C(OC3OC(CO)C(O)C(O)C3O)C(OC)C2O)C(C)O1 (configuration not stated),-0.704% [at 6.55 µM] (inactive)
7,C=C1C(O)CC2C(C(=O)O)=COC(O[C@@H]3O[C@H](COC(=O)/C=C/c4ccc(O)cc4)[C@@H](O)[C@H](O)[C@H]3O)C12 (some centres not stated),16.9% [at 25.3 µM] (inactive)
8,CC(=O)O[C@H]1CC[C@H](C)[C@@]2(C)[C@H](OC(C)=O)c3c(C)coc3C(=O)[C@H]12,1.79% [at 38.5 µM] (inactive)

# Test system: SKOV3
# Test: as above
# Settings: Gynecologic cancer cell panel viability, ATPlite luminescence, 48 h; series mostly up to 57.5 µM; activity change, negative = cytotoxicity: at the top concentration
# How it was run: as §1
row,Structure (SMILES),"activity change, negative = cytotoxicity"
1,CCC(C)C(=O)O[C@H]1CCC=C2C=C[C@H](C)[C@H](CC[C@@H](O)C[C@@H](O)CC(=O)O)[C@H]21 (some centres not stated),29.2% [at 25.3 µM] (inactive)
2,CC(=O)NC1C(OC(C)(C)C2CCC3(C)C=C(C4CCC5C4(C)CC(O)C4OC(C(C)(C)O)CCC45C)CCC3O2)OC(CO)C(O)C1O (configuration not stated),-3.8% [at 25.3 µM] (inactive)
3,CC(=O)O[C@@H]1c2c3c(cc(O)c2C(=O)O[C@@H]1C)O[C@@]1(C)[C@@H](O)C[C@H]2C(C)(C)C(=O)C=C[C@]2(C)[C@@H]1C3,-0.194% [at 25.3 µM] (inactive)
4,COc1c(C)c(OCC(O)C(C)(C)O)cc2c1COC2=O (configuration not stated),-3.3% (inactive)
5,CC(=O)CC1CCC(C(C)C(=O)OCC(O)CO)O1 (configuration not stated),22.4% (inactive)
6,O=C(O)COCCN1CCN([C@H](c2ccccc2)c2ccc(Cl)cc2)CC1,0% (inactive)
7,Nc1nc2c(ncn2[C@@H]2O[C@@H]3COP(=O)(O)O[C@H]3[C@H]2O)c(=O)[nH]1,0% (inactive)
8,CC1=C(C(=O)O)/C(=C/CO[C@@H]2O[C@H](COC(=O)/C=C/c3ccc(O)cc3)[C@@H](O)[C@H](O)[C@H]2O)C(O)C1 (some centres not stated),35.9% [at 25.3 µM] (inactive)
9,Cc1cc(C)c2c(N)c(C(=O)NCc3ccc(Cl)cc3)sc2n1,-1.41% (inactive)
10,CC(=O)OC1C(O)C2C(C)C3=CC(=O)OC3(O)CC2C2(C)CCCC(C)(CO)C12 (configuration not stated),0.528% [at 25.3 µM] (inactive)
11,CC(C)C(NC(=O)c1ccc2ccccc2n1)C(=O)NC(CC(=O)O)C(=O)COc1c(F)cccc1F (configuration not stated),6.48% (inactive)
12,O=C(Nc1ccc(-c2ccncc2)cc1)N[C@H](CO)c1ccccc1,18% (inactive)
13,CC1=CC2/C=C(\C)CC[C@@H](O)[C@@H](O)[C@@H]3O[C@@H]3C(=O)[C@]23C(=O)N[C@@H](CC(C)C)[C@@H]3[C@@H]1C (some centres not stated),-4.25% [at 25.3 µM] (inactive)
14,O=C(NCC(O)CO)c1ccncc1Nc1ccc(I)cc1F (configuration not stated),-0.727% (inactive)
15,CC1(C)CC2=C3C=CC4C5(C)CCC(O)C(C)(C)C5CCC4(C)C3(C)CCC2(C)C(O)C1 (configuration not stated),9.27% [at 25.3 µM] (inactive)
16,COC(=O)C1=CO[C@@H](O[C@@H]2O[C@H](CO)[C@@H](O)[C@H](O)[C@H]2O)[C@H]2[C@@H]1CC(OC)O[C@@H]2C (some centres not stated),0.738% [at 25.3 µM] (inactive)
17,C[C@@H]1O[C@@H](O[C@@H]2[C@@H](O[C@@H]3O[C@@H](C)[C@H](O[C@@H]4OC[C@H](O)[C@H](O[C@@H]5OC[C@@H](O)[C@H](O)[C@H]5O)[C@H]4O)[C@@H](O[C@@H]4OC[C@](O)(CO)[C@H]4O)[C@H]3O)[C@H](OC(=O)[C@]34CCC(C)(C)C[C@H]3C3=CCC5[C@@]6(C)C[C@H](O)[C@H](O[C@@H]7O[C@H](CO[C@@H]8OC[C@H](O)[C@H](O)[C@H]8O)[C@@H](O)[C@H](O)[C@H]7O)C(C)(C)C6CC[C@@]5(C)[C@]3(C)C[C@H]4O)OC[C@H]2O)[C@H](O)[C@H](O)[C@H]1O (some centres not stated),4.47% [at 6.55 µM] (inactive)
18,C=C1CCCC2(C)CC3(OC)OC(=O)C(C)=C3CC12 (configuration not stated),0% (inactive)
19,CC(C)=CCC/C(C)=C/CCC1(C)Oc2c(c(O)cc3c2CN(C(CCC(=O)O)C(=O)O)C3=O)CC1O (configuration not stated),-4.73% [at 25.3 µM] (inactive)
20,C=C(C(=O)O)C1CCC2(C)CCC(O)C(=C)C2C1 (configuration not stated),6.13% (inactive)

row,Structure (SMILES),"activity change, negative = cytotoxicity"
1,CC12CCC3c4ccc(OC5OC(C(=O)O)C(O)C(O)C5O)cc4CCC3C1CCC2O (configuration not stated),0% (inactive)
2,CC(=O)N[C@@H](Cc1c[nH]c2ccccc12)C(=O)N[C@@H](CCC(=O)O)C(=O)N[C@@H](Cc1cnc[nH]1)C(=O)N[C@@H](CC(=O)O)C(=O)Nc1ccc2c(C(F)(F)F)cc(=O)oc2c1 (Ac-WEHD-{AFC}),11.9% [at 38.5 µM] (inactive)
3,C[C@@H]1O[C@@H](O[C@H]2[C@@H](OC(=O)[C@]34CCC(C)(C)CC3C3=CCC5[C@@]6(C)C[C@H](O)[C@H](O[C@@H]7O[C@H](C(=O)O)[C@@H](O)[C@H](O)[C@H]7O)[C@@](C)(C(=O)O)C6CC[C@@]5(C)[C@]3(C)CC4)OC[C@H](O)[C@@H]2O)[C@H](O)[C@H](O)[C@H]1O[C@@H]1OC[C@@H](O)[C@H](O)[C@H]1O (some centres not stated),13.5% [at 11.6 µM] (inactive)
4,CC12CCC(C(OC3OC(COC4OCC(O)(CO)C4O)C(O)C(O)C3O)C1)C(C)(C)O2 (configuration not stated),6.7% [at 25.3 µM] (inactive)
5,O=C(/C=C\c1ccc(O)cc1)N[C@@H](Cc1ccc(O)cc1)C(=O)O,0% [at 38.5 µM] (inactive)
6,O=C(O)c1cccc(S(=O)(=O)N2CCc3ccccc3C2)c1,26.3% (inactive)
7,C[C@@H]1O[C@@H](O[C@H]2[C@H](O)[C@@H](O[C@@H]3O[C@H](CO)[C@@H](O)[C@H](O[C@@H]4O[C@H](CO)[C@@H](O)[C@H](O)[C@H]4O)[C@H]3O)[C@H](O[C@H]3CC[C@@]4(C)C(=CC[C@@H]5C4CC[C@@]4(C)C5C[C@@H]5OC6(CC[C@@](C)(CO[C@@H]7O[C@H](CO)[C@@H](O)[C@H](O)[C@H]7O)O6)[C@@H](C)[C@@H]54)C3)O[C@@H]2CO)[C@H](O)[C@H](O)[C@H]1O (some centres not stated),5.85% [at 6.55 µM] (inactive)
8,COc1ccc(/C=C/C(=O)O[C@H]2[C@H](O[C@H]3[C@@H]4C=CO[C@@H](O[C@@H]5O[C@H](CO)[C@@H](O)[C@H](O)[C@H]5O)[C@@H]4[C@@]4(CO)O[C@@H]34)O[C@@H](C)[C@H](O)[C@H]2OC(C)=O)cc1,7.18% [at 25.3 µM] (inactive)
9,COC(=O)C12C(=O)C(C)=C(O)C1(C)C(C)=CC1C3(CO)CCC(O)C(C)(C)C3CCC12C (configuration not stated),-10% [at 25.3 µM] (inactive)
10,C=C1[C@H](OC(C)=O)[C@H]2[C@@H](OC(C)=O)[C@](C)(OC(C)=O)C[C@]2(OC(C)=O)C(=O)[C@H](C)/C=C/C(C)(C)C(=O)[C@H](OC(=O)C(C)C)[C@H]1OC(C)=O,29.1% [at 25.3 µM] (inactive)
11,COC(=O)N(C)c1c(N)nc(-c2nn(Cc3ccccc3F)c3ncccc23)nc1N,0% (inactive)
12,C=C1C[C@]23C[C@H]1CC[C@H]2[C@@]1(C)CCC[C@@]2(C)C(=O)O[C@@H]([C@@H]3O)[C@@H]12,-0.532% [at 38.5 µM] (inactive)
13,CC(O)CCC1C(CO[C@@H]2O[C@H](CO)[C@@H](O)[C@H](O)[C@H]2O)CC(O)CC1(C)C (some centres not stated),-1.44% [at 38.5 µM] (inactive)
14,CC1=C2C[C@H]3O[C@@]3(C)CCC3O[C@@]3(C)C[C@@]2(O)OC1=O (some centres not stated),-6.28% (inactive)
15,O=C(O)Cc1cn(C2OCC(O)C(O)C2O[C@@H]2O[C@H](CO)[C@@H](O)[C@H](O)[C@H]2O)c2ccccc12 (some centres not stated),-26.9% [at 25.3 µM] (inactive)
16,CC(C)C(C#N)O[C@@H]1O[C@H](CO[C@@H]2O[C@@H](C)[C@H](O)[C@@H](O)[C@H]2O)[C@@H](O)[C@H](O)[C@H]1O (some centres not stated),4.31% [at 25.3 µM] (inactive)
17,COC1CC(OC2CCC3(C)C(=CCC4C3C(OC(C)=O)C(OC(=O)/C=C/c3ccccc3)C3(C)C(C(C)O)CCC43O)C2)OC(C)C1OC1CC(OC)C(OC2OC(C)C(OC3OC(CO)C(O)C(O)C3O)C(OC)C2O)C(C)O1 (configuration not stated),-8.31% [at 6.55 µM] (inactive)
18,C=C1C(O)CC2C(C(=O)O)=COC(O[C@@H]3O[C@H](COC(=O)/C=C/c4ccc(O)cc4)[C@@H](O)[C@H](O)[C@H]3O)C12 (some centres not stated),4.19% [at 25.3 µM] (inactive)
19,CC(=O)O[C@H]1CC[C@H](C)[C@@]2(C)[C@H](OC(C)=O)c3c(C)coc3C(=O)[C@H]12,3% [at 38.5 µM] (inactive)
